# Laboratory results: PubChem BioAssay (EPA / NIEHS)
# Where “and” joins values, the source holds several entries; their conditions need not be identical. Identical values can stand only once. Some compounds were tested as several samples or in several runs, with calls that do not always agree. Calls of active or inactive are those of the source. Rule for the calls: active = hit-call score of the fitted dose curve at least 0.9, where 1 is the maximum; inactive = score below 0.9.
# Key:
# [1] = read-out: Interleukin-1 alpha (IL1a), IL1A (gene 3552); test: BSK_BF4T_IL1a: BioMAP Diversity Plus: BF4T Assay for Interleukin-1 alpha (IL1a) Biomarker Activity (AID 2284264); conditions: primary human bronchial epithelial cells with fibroblasts
# Procedure, shortened: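 ELISA read-out of IL-1α from bronchial epithelial cell/dermal fibroblast co-cultures 24 h after compound addition. Increases scored against DMSO negative control. Cytotoxicity monitored by sulforhodamine B staining of parallel cultures.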
# Decorin, DCN (gene 1634) = test: BSK_MyoF_Decorin: BioMAP Diversity Plus: MyoF Assay for Decorin Biomarker Activity (AID 2284265); conditions: primary human lung fibroblasts
# Procedure, shortened: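 Compound is added to lung fibroblast cultures; cells incubate 24 h; decorin is then measured by ELISA; the response is analysed upward against DMSO controls.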
# KRT18 (gene 3875) = test: BSK_BF4T_Keratin818: BioMAP Diversity Plus: BF4T Assay for Keratin 818 Biomarker Activity (AID 2284266); conditions: primary human bronchial epithelial cells with fibroblasts
# Procedure, shortened: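 Keratin 8/18 levels quantified by ELISA after 24 h chemical treatment of bronchial epithelial cell/dermal fibroblast co-cultures, fitted in positive direction relative to DMSO. Parallel SRB staining tracks overt cytotoxicity.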
# [2] = BSK_MyoF_SRB: Viability Assessment in the BioMAP Diversity Plus: MyoF Assay (AID 2284267); conditions: primary human lung fibroblasts;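 note: total protein by SRB absorbance in parallel cultures as cytotoxicity measure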
# Procedure, shortened: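 Cytotoxicity read-out: after 10% TCA fixation, parallel human lung fibroblast cultures were stained with 0.1% SRB at 24 h post-dosing and read at 560 nm; DMSO served as baseline.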
# [3] = read-out: Matrix Metallopeptidase 1 (MMP1), MMP1 (gene 4312); test: BSK_MyoF_MMP1: BioMAP Diversity Plus: MyoF Assay for Matrix Metallopeptidase 1 (MMP1) Biomarker Activity (AID 2284268); conditions: primary human lung fibroblasts
# Procedure, shortened: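 Lung fibroblast cultures were dosed with test chemicals and, after 24 h, MMP1 levels were measured by ELISA; responses were referenced to DMSO and analysed for increases.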
# [4] = read-out: TIMP metallopeptidase inhibitor 1 (TIMP1), TIMP1 (gene 7076); test: BSK_MyoF_TIMP1: BioMAP Diversity Plus: MyoF Assay for TIMP metallopeptidase inhibitor 1 (TIMP1) Biomarker Activity (AID 2284269); conditions: primary human lung fibroblasts
# Procedure, shortened: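 ELISA read-out of TIMP-1 from primary human lung fibroblast cultures 24 h after compound dosing; gain of signal relative to DMSO vehicle baseline defines activity.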
# [5] = read-out: Matrix Metallopeptidase 1 (MMP1), MMP1 (gene 4312); test: BSK_BF4T_MMP1: BioMAP Diversity Plus: BF4T Assay for Matrix Metallopeptidase 1 (MMP1) Biomarker Activity (AID 2284270); conditions: primary human bronchial epithelial cells with fibroblasts
# Description: BSK_BF4T is a cell-based, multiplexed-readout assay that uses bronchial epithelial cells and dermal fibroblasts, a human vascular primary cell, with measurements taken at 24 hours after chemical dosing in a microplate: 96-well plate.BSK_BF4T_MMP1 is an assay component measured in the BSK_BF4T assay. It measures MMP-1 antibody related to regulation of gene expression using ELISA technology.Data from the assay component BSK_BF4T_MMP1 was analyzed at the endpoint, BSK_BF4T_MMP1, in the positive analysis fitting direction relative to DMSO as the negative control and baseline of activity. Using a type of binding reporter, gain or loss-of-signal activity can be used to understand protein changes. […]
# The levels of cell surface (or secreted, indicated by the prefix "s") biomarker endpoints were measured by ELISA. Overt cytotoxicity to cells in confluent adherent cultures (all systems other than the BT system) was assessed by measuring total protein levels using sulforhodamine B (SRB) staining in parallel cultures at the time of biomarker measurements, indicated as SRB endpoints. For proliferation assays for adherent cell types, individual cell types are cultured at sub-confluence and relative cell numbers quantified by SRB staining at time points optimized for each system (48 h: 3C and CASM3C systems; 72 h: BT and HDF3CGF systems; 96 h: SAg system). […] Plates were read after 6 h.
# [6] = read-out: Matrix Metallopeptidase 3 (MMP3), MMP3 (gene 4314); test: BSK_BF4T_MMP3: BioMAP Diversity Plus: BF4T Assay for Matrix Metallopeptidase 3 (MMP3) Biomarker Activity (AID 2284271); conditions: primary human bronchial epithelial cells with fibroblasts
# Procedure, shortened: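 MMP-3 level read by ELISA after 24 h chemical exposure of bronchial epithelial cell/dermal fibroblast co-cultures, fitted upward relative to DMSO. Parallel cultures stained with 0.1% SRB after TCA fixation gauge overt cytotoxicity.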
# [7] = read-out: Tissue plasminogen activator (tPA), PLAT (gene 5327); test: BSK_BF4T_tPA: BioMAP Diversity Plus: BF4T Assay for Tissue plasminogen activator (tPA) Biomarker Activity (AID 2284272); conditions: primary human bronchial epithelial cells with fibroblasts
# Procedure, shortened: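 tPA level quantified by ELISA at 24 h post-treatment in bronchial epithelial/dermal fibroblast co-cultures, gain of signal scored against DMSO baseline. Parallel cultures stained with 0.1% SRB (560 nm) to flag overt cytotoxicity.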
# [8] = read-out: Plasminogen Activator Inhibitor-1 (PAI1), SERPINE1 (gene 5054); test: BSK_BF4T_PAI1: BioMAP Diversity Plus: BF4T Assay for Plasminogen Activator Inhibitor-1 (PAI1) Biomarker Activity (AID 2284273); conditions: primary human bronchial epithelial cells with fibroblasts
# Procedure, shortened: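 PAI-1 levels quantified by ELISA 24 h post-dosing in bronchial epithelial cell plus dermal fibroblast cultures. Signal gain referenced to DMSO baseline. Sulforhodamine B total-protein staining of parallel wells checked cytotoxicity.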
structure (smiles),measurement,setting,value
CCNS(=O)(=O)C(F)(F)C(F)(F)C(F)(F)C(F)(F)C(F)(F)C(F)(F)C(F)(F)C(F)(F)F,AC50,[1],36.5 µM (active) and 44.4 µM (active)
same,AC50,"Decorin, DCN (gene 1634)",40.9 µM (active) and 45.6 µM (active)
same,AC50,KRT18 (gene 3875),15.3 µM (active) and 22.5 µM (active)
same,AC50,[2],48.8 µM (active) and 50.9 µM (active)
same,outcome,[3],inactive
same,AC50,[4],38.9 µM (active) and 31.6 µM (active)
same,AC50,[5],30 µM (active)
same,outcome,[6],inactive
same,AC50,[7],7.68 µM (active) and 8.65 µM (active)
same,AC50,[8],41.2 µM (active)
same,outcome,[8],inactive
